The full data set covers some 8,800 targets. This sample favours those with a hit. About 0.5% of all pairs of compound and target were hits.
Compound: CCCS(=O)(=O)Nc1ccc(F)c(C(=O)c2c[nH]c3ncc(-c4ccc(Cl)cc4)cc23)c1F [vemurafenib]
Experiment: log2 fold change, soluble protein after heating vs DMSO (PISA); higher = thermal stabilisation; K562 lysate, 10 uM; active = over 0.2 and 3.5 SD of the protein, either way, in both replicates (recomputed)
Outline: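 Values give the log-two fold change in thermal stability against solvent controls, from duplicates. Crude K562 extract at 1 mg/mL protein, made by dounce homogenisation in PBS pH 7.4 with 1 mM MgCl2, was treated with 10 μM compound for 30 min. After 3 min heating across 48°C-58°C, aliquots were pooled, adjusted to 0.5% NP-40 at 4°C and centrifuged at 21,000xg for 90 min. The supernatant was measured by TMTpro 16plex LC-MS/MS with channel sums equalised.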

Chain of UniProt Q14746 (Q14746 whole entry, looked up): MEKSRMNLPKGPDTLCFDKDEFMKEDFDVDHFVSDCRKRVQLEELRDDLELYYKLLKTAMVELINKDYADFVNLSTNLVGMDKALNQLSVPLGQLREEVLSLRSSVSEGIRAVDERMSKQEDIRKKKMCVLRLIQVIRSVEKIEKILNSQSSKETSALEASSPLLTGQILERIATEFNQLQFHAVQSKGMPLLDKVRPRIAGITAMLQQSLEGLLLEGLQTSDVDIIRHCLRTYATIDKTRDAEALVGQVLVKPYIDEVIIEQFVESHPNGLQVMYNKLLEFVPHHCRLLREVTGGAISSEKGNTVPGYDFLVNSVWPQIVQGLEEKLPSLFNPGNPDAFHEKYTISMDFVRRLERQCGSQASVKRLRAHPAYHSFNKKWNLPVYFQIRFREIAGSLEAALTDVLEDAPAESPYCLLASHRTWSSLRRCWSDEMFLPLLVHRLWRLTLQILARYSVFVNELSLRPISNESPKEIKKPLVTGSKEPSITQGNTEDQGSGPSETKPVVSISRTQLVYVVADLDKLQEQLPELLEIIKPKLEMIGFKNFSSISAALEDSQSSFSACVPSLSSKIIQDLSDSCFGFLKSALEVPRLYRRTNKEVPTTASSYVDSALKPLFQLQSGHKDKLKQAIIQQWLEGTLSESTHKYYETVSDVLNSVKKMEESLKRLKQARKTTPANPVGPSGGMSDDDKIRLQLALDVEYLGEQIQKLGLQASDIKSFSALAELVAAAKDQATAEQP
Chain of UniProt O75534 (O75534 whole entry, looked up): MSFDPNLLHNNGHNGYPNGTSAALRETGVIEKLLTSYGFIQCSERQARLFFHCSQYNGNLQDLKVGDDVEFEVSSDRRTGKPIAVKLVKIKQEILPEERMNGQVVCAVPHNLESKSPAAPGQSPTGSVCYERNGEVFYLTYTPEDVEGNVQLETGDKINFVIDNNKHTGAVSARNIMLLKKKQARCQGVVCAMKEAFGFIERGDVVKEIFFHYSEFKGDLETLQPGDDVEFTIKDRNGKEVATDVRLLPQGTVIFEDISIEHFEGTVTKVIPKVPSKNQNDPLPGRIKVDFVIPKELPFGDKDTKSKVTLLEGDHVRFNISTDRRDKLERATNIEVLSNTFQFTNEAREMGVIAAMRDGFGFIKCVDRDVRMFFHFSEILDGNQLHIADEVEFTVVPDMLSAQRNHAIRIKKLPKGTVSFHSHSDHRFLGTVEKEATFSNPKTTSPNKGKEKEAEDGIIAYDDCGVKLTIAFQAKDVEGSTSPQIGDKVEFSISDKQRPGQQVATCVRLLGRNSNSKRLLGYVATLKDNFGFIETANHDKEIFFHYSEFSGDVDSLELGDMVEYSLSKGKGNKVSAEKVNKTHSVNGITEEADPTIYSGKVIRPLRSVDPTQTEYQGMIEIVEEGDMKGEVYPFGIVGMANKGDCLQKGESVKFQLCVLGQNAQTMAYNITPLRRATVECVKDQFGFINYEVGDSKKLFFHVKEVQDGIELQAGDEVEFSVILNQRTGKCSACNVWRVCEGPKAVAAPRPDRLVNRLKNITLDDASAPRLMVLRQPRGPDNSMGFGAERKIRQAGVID
Chain of UniProt A8TX70 (A8TX70 whole entry, looked up): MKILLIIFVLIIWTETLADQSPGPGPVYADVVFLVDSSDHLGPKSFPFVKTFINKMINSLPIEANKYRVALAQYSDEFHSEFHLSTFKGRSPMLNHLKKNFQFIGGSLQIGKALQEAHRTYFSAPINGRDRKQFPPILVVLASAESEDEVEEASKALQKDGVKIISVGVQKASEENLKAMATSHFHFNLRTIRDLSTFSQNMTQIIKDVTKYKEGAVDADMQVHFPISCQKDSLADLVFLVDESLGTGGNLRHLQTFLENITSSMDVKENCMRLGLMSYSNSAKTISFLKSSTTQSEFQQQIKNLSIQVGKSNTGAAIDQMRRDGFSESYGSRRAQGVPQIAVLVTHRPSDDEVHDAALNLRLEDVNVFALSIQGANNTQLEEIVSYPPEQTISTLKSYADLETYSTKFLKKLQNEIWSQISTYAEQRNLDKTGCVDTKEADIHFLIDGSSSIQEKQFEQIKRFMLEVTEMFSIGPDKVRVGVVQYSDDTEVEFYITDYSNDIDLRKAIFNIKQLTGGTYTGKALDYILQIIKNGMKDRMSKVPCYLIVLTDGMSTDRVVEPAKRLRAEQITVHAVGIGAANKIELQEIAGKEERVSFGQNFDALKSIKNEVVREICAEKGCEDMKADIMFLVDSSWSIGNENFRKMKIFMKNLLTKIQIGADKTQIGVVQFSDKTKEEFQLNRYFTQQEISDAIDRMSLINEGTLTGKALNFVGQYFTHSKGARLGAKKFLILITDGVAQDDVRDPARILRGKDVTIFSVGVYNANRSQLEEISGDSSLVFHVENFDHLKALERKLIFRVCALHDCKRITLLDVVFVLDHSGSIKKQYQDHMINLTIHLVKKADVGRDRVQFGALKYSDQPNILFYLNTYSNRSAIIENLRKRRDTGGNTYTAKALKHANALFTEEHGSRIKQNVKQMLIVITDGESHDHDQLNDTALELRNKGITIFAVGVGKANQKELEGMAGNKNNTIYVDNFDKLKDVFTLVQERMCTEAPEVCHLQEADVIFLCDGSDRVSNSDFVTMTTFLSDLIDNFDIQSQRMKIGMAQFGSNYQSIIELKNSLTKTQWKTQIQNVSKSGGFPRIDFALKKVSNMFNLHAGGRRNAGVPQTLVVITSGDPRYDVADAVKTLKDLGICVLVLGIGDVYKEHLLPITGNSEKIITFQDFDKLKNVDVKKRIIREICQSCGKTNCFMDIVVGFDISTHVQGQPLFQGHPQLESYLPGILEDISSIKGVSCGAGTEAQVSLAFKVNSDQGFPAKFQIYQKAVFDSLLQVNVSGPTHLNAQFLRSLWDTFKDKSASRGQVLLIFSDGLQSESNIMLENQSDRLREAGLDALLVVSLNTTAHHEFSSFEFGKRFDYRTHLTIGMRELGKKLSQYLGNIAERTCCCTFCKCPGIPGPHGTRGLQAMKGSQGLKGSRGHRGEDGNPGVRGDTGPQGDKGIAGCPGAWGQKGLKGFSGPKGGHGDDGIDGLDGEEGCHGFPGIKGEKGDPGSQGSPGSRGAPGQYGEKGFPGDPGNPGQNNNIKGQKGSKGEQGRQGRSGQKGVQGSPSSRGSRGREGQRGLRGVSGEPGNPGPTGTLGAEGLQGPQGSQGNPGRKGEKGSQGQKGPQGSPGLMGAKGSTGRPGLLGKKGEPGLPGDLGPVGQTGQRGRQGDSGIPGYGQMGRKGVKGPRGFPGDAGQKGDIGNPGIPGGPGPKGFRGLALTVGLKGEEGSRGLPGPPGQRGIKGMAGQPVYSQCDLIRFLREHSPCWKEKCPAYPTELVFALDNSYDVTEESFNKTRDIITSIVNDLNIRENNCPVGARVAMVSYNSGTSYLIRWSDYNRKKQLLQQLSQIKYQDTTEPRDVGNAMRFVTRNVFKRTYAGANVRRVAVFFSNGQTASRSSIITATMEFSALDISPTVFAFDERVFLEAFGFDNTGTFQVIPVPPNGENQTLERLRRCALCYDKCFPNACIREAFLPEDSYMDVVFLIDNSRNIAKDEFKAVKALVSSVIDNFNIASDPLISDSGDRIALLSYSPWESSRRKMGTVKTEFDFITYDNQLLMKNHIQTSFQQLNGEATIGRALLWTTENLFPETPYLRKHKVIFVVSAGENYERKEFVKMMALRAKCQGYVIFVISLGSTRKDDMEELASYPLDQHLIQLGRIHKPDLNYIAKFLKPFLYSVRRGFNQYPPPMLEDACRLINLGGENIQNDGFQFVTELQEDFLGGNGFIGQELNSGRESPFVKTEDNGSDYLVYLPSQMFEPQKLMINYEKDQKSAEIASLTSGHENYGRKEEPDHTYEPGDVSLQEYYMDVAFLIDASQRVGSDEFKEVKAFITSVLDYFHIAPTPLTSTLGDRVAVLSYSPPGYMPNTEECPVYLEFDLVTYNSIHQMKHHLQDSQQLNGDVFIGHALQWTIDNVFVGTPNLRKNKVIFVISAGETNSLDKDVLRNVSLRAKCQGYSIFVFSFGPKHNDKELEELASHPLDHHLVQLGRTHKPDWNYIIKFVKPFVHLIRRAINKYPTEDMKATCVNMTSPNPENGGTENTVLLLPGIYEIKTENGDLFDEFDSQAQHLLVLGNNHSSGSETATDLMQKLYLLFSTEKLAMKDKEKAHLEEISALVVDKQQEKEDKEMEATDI
Chain of UniProt Q8WYQ5 (Q8WYQ5 whole entry, looked up): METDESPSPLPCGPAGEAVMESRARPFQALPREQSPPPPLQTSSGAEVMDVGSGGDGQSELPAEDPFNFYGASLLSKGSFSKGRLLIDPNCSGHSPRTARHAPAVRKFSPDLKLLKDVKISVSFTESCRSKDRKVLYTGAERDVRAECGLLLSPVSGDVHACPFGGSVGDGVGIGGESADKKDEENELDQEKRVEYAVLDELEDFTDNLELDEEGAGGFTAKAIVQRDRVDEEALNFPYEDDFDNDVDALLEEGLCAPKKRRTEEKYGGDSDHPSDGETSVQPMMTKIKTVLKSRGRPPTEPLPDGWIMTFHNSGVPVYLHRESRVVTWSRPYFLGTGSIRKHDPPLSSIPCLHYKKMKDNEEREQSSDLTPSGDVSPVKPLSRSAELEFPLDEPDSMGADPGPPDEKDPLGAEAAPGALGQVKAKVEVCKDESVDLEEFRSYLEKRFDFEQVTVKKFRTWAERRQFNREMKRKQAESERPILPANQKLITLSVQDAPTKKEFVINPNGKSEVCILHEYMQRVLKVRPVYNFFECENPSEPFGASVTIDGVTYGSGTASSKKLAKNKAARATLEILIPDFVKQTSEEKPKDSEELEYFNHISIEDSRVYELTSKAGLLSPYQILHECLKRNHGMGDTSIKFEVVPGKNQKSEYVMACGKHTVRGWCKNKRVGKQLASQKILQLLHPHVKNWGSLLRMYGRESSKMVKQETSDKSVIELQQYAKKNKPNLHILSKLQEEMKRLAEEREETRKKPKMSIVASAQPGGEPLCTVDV
Chain of UniProt P61923 (P61923 whole entry, looked up): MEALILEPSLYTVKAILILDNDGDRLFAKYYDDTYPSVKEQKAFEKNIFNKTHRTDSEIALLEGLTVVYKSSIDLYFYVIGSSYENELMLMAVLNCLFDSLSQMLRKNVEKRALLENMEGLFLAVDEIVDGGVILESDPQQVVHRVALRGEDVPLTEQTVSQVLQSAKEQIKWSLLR

log2 fold change, inactive:
CKM (UniProt P06732) 0.072
CMIP (UniProt Q8IY22) 0.009
COG6 (UniProt Q9Y2V7) 0.062
DGCR8 (UniProt Q8WYQ5) -0.022
COPZ1 isoform 4 (UniProt P61923) -0.054
DENND6A (UniProt Q8IWF6) 0.025
CKAP5 (UniProt Q14008) -0.023
CNOT2 (UniProt Q9NZN8) 0.037
COL6A5 (UniProt A8TX70) 0.073
DCP1A (UniProt Q9NPI6) 0.023
COG2 (UniProt Q14746) 0.023
DEF6 (UniProt Q9H4E7) -0.004
CSDE1 isoform 4 (UniProt O75534) -0.002
CNOT6L (UniProt Q96LI5) 0.035
DHRS11 (UniProt Q6UWP2) 0.015
DNAJC1 (UniProt Q96KC8) -0.019
DOCK7 (UniProt Q96N67) 0.045
CTNND1 isoform 3 (UniProt O60716) 0.06
CHUK (UniProt O15111) 0.026
COG5 isoform 2 (UniProt Q9UP83) 0.001
CSTB (UniProt P04080) 0.007
CHORDC1 (UniProt Q9UHD1) 0.017
CSTF2 (UniProt P33240) 0.011

Reference: the supplement of paper PMC10849652
